According to PubChem BioAssay AID1159580 (chemical genetic matrix, 2015):
Values joined by “and” are separate entries in the source; they are usually repeats but may differ in a detail not shown here. Equal values may be shown once. The campaign covered roughly 5,500 compounds. About 2,000 (36%) were called active. Inconclusive results (about 18%) are left out. Rule as the data show it: active = normalized growth mostly below about 0.91 (no sharp cut-off); inconclusive = no clear call, values can overlap the other calls; inactive = mostly above about 0.92. Some of the results follow.

Experiment: chemical genetic growth profiling, strain panel (AID 1159580);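 also: tested at 20 µM; growth read once vehicle control cultures reached saturation at 30 °C; 1 = growth at the plate median or of vehicle wells; lower values mean less growth of the strain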
Settings: growth OD

Measured: normalized growth

O=c1[nH]c2cc(Cl)c(Cl)cc2[nH]c1=O
inactive: S. cerevisiae deletion strains, locus YJR075W, strain HOC1, stronger effect = lower value 1 and 1.01 | S. cerevisiae deletion strains, locus YKL009W, strain mrt4, stronger effect = lower value 1.02 | S. cerevisiae deletion strains, locus YKL068W, stronger effect = lower value 1.02 | S. cerevisiae deletion strains, locus YKL085W, strain MDH1 (second series), stronger effect = lower value 1.01 | S. cerevisiae deletion strains, locus YKL085W, strain MDH1, stronger effect = lower value 1.01 | S. cerevisiae deletion strains, locus YKL160W, strain elf1, stronger effect = lower value 0.988 | S. cerevisiae deletion strains, locus YKL190W, strain CNB1, stronger effect = lower value 1.01 | S. cerevisiae deletion strains, locus YKR001C, strain vps1, stronger effect = lower value 1.05 | S. cerevisiae deletion strains, locus YKR026C, strain gcn3, stronger effect = lower value 0.989 | S. cerevisiae deletion strains, locus YKR091W, strain srl3, stronger effect = lower value 0.987 | S. cerevisiae deletion strains, locus YLL001W, strain dnm1, stronger effect = lower value 0.992 | S. cerevisiae deletion strains, locus YLL026W, stronger effect = lower value 0.988 | S. cerevisiae deletion strains, locus YLL041C, strain sdh2, stronger effect = lower value 0.995 | S. cerevisiae deletion strains, locus YLR027C, strain aat2, stronger effect = lower value 0.957 | S. cerevisiae deletion strains, locus YLR039C, strain RIC1, stronger effect = lower value 1.04 | S. cerevisiae deletion strains, locus YLR058C, strain SHM2, stronger effect = lower value 1.01 | S. cerevisiae deletion strains, locus YLR102C, strain apc9, stronger effect = lower value 1.02 | S. cerevisiae deletion strains, locus YLR221C, strain rsa3, stronger effect = lower value 0.955 | S. cerevisiae deletion strains, locus YLR258W, strain gsy2, stronger effect = lower value 0.99 | S. cerevisiae deletion strains, locus YLR262C, strain YPT6 (second series), stronger effect = lower value 0.989 | S. cerevisiae deletion strains, locus YLR262C, strain YPT6, stronger effect = lower value 1.04 | S. cerevisiae deletion strains, locus YLR268W, strain sec22, stronger effect = lower value 1.03 | S. cerevisiae deletion strains, locus YLR320W, strain mms22, stronger effect = lower value 0.963 | S. cerevisiae deletion strains, locus YLR342W, strain FKS1 (second series), stronger effect = lower value 0.99 | S. cerevisiae deletion strains, locus YLR342W, strain FKS1, stronger effect = lower value 0.988 | S. cerevisiae deletion strains, locus YLR357W, strain rsc2, stronger effect = lower value 0.984 | S. cerevisiae deletion strains, locus YLR370C, strain arc18, stronger effect = lower value 0.995 | S. cerevisiae deletion strains, locus YLR371W, strain rom2, stronger effect = lower value 1.03 | S. cerevisiae deletion strains, locus YLR384C, strain iki3, stronger effect = lower value 1.01 | S. cerevisiae deletion strains, locus YLR418C, strain cdc73, stronger effect = lower value 1.07 | S. cerevisiae deletion strains, locus YML016C, strain PPZ1, stronger effect = lower value 1.01 | S. cerevisiae deletion strains, locus YML032C, strain rad52, stronger effect = lower value 1.04 | S. cerevisiae deletion strains, locus YML120C, strain ndi1, stronger effect = lower value 1.02 | S. cerevisiae deletion strains, locus YML124C, strain tub3, stronger effect = lower value 1.02 | S. cerevisiae deletion strains, locus YMR058W, strain fet3, stronger effect = lower value 0.994 | S. cerevisiae deletion strains, locus YMR078C, strain ctf18, stronger effect = lower value 1.03 | S. cerevisiae deletion strains, locus YMR125W, strain sto1, stronger effect = lower value 0.994 | S. cerevisiae deletion strains, locus YMR129W, stronger effect = lower value 1.01 | S. cerevisiae deletion strains, locus YMR205C, strain PFK2, stronger effect = lower value 0.974 | S. cerevisiae deletion strains, locus YMR223W, strain ubp8, stronger effect = lower value 1.03 | S. cerevisiae deletion strains, locus YMR231W, strain pep5, stronger effect = lower value 0.996 | S. cerevisiae deletion strains, locus YMR263W, strain SAP30, stronger effect = lower value 1 | S. cerevisiae deletion strains, locus YMR307W, strain GAS1, stronger effect = lower value 1.03 and 1.01 | S. cerevisiae deletion strains, locus YNL067W, strain RPL9B, stronger effect = lower value 1.01 | S. cerevisiae deletion strains, locus YNL071W, strain lat1, stronger effect = lower value 0.999 | S. cerevisiae deletion strains, locus YNL128W, strain TEP1, stronger effect = lower value 1.02 | S. cerevisiae deletion strains, locus YNL153C, strain GIM3, stronger effect = lower value 1.01 | S. cerevisiae deletion strains, locus YNL175C, strain NOP13, stronger effect = lower value 0.996 | S. cerevisiae deletion strains, locus YNL197C, strain WHI3, stronger effect = lower value 0.975 | S. cerevisiae deletion strains, locus YNL209W, strain ssb2, stronger effect = lower value 1 | S. cerevisiae deletion strains, locus YNL224C, strain SQS1, stronger effect = lower value 1 | S. cerevisiae deletion strains, locus YNL233W, strain BNI4, stronger effect = lower value 1 | S. cerevisiae deletion strains, locus YNL248C, strain rpa49, stronger effect = lower value 1.01 | S. cerevisiae deletion strains, locus YNL250W, strain rad50, stronger effect = lower value 1.03 | S. cerevisiae deletion strains, locus YNL271C, strain bni1, stronger effect = lower value 1.04 | S. cerevisiae deletion strains, locus YNL298W, strain CLA4, stronger effect = lower value 1.03 | S. cerevisiae deletion strains, locus YNL307C, strain MCK1, stronger effect = lower value 1.04 | S. cerevisiae deletion strains, locus YNL322C, strain KRE1 (second series), stronger effect = lower value 0.985 | S. cerevisiae deletion strains, locus YNL322C, strain KRE1, stronger effect = lower value 1 | S. cerevisiae deletion strains, locus YNR049C, strain mso1, stronger effect = lower value 0.992 | S. cerevisiae deletion strains, locus YNR052C, strain pop2, stronger effect = lower value 1.03 | S. cerevisiae deletion strains, locus YOL006C, strain TOP1, stronger effect = lower value 1.05 | S. cerevisiae deletion strains, locus YOL012C, strain htz1 1.66 | S. cerevisiae deletion strains, locus YOL147C, strain pex11, stronger effect = lower value 1.03 | S. cerevisiae deletion strains, locus YOR001W, strain rrp6, stronger effect = lower value 0.959 | S. cerevisiae deletion strains, locus YOR061W, strain CKA2, stronger effect = lower value 1.02 | S. cerevisiae deletion strains, locus YOR069W, strain VPS5, stronger effect = lower value 1.01 | S. cerevisiae deletion strains, locus YOR070C, strain gyp1, stronger effect = lower value 0.97 | S. cerevisiae deletion strains, locus YOR080W, strain dia2, stronger effect = lower value 0.983 | S. cerevisiae deletion strains, locus YOR083W, strain WHI5 (second series), stronger effect = lower value 0.984 | S. cerevisiae deletion strains, locus YOR083W, strain WHI5, stronger effect = lower value 0.982 | S. cerevisiae deletion strains, locus YOR106W, strain vam3, stronger effect = lower value 1.01 | S. cerevisiae deletion strains, locus YOR136W, strain idh2, stronger effect = lower value 1.04 | S. cerevisiae deletion strains, locus YOR144C, strain elg1, stronger effect = lower value 1.02 | S. cerevisiae deletion strains, locus YOR184W, strain ser1, stronger effect = lower value 1.03 | S. cerevisiae deletion strains, locus YOR265W, strain rbl2, stronger effect = lower value 0.987 | S. cerevisiae deletion strains, locus YOR270C, strain vph1, stronger effect = lower value 0.96 | S. cerevisiae deletion strains, locus YOR290C, strain snf2, stronger effect = lower value 0.971 | S. cerevisiae deletion strains, locus YOR316C, strain cot1, stronger effect = lower value 1.02 | S. cerevisiae deletion strains, locus YPL051W, strain arl3, stronger effect = lower value 0.961 | S. cerevisiae deletion strains, locus YPL055C, strain LGE1, stronger effect = lower value 1.02 | S. cerevisiae deletion strains, locus YPL078C, strain atp4, stronger effect = lower value 0.997 | S. cerevisiae deletion strains, locus YPL106C, strain sse1, stronger effect = lower value 0.97 | S. cerevisiae deletion strains, locus YPL240C, strain hsp82, stronger effect = lower value 0.988 | S. cerevisiae deletion strains, locus YPL241C, strain CIN2, stronger effect = lower value 1.01 | S. cerevisiae deletion strains, locus YPR119W, strain clb2, stronger effect = lower value 1.03 | S. cerevisiae deletion strains, locus YPR141C, strain kar3, stronger effect = lower value 1.03 | S. cerevisiae deletion strains, locus YPR163C, strain tif3, stronger effect = lower value 1.04 | S. cerevisiae deletion strains, locus YPR167C, strain met16, stronger effect = lower value 1.02 | S. cerevisiae deletion strains, strain wtn01, stronger effect = lower value 1.02 | S. cerevisiae strains, strain wild type, stronger effect = lower value 1.01
active: S. cerevisiae deletion strains, locus YLR330W, strain CHS5, stronger effect = lower value 0.894
